Results on 40 sequences are retold here after the supplement of paper PMC6555819.

In one assay the test system is PPARg DBDmut:RXRa IVT, anti-PPARg (DBD mutation: PPARg1 K132A/R137A, NR concentration 270 nM, RXRa partner concentration 90 nM). Briefly: PBM binding z-score (relative to random genomic background probes); higher = stronger binding; sequences stand for … in GC…GCGATTGACAGCGTAGAATGAAGG
The method in brief:
(§1)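 Probes were double-stranded and carried 34-nt variable regions with direct-repeat seeds, single-nucleotide variants, half-site ablations and random human genomic background sequences, printed on custom Agilent 4×180K protein-binding microarrays. Arrays were incubated 1 h with ligand-free nuclear receptor dimers in PBS pH 7.4, 2% milk, 0.02% Triton X-100, 1 mM DTT, 0.2 mg/mL BSA and 0.4 mg/ml salmon testes DNA. Antibodies against each partner (one per run) detected binding, and scanned fluorescence was regression-normalized. Binding z-scores use the random background probes as reference.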
The sequence ATCGAAATGTCGAGGTGAGTATAGAGAAAGGGAA registered a PBM binding z-score of 0.309.

For ACTAGCAGGCCCAGTTTGGGTCACTCAAACAAAG, the PBM binding z-score is -1.4.

For the sequence CCTAGTTGGTCGGGAGGTCACACACCGGATATGA, the PBM binding z-score is 0.253.

As to ATCTCTAGGTAAAGACAGTTCAGTGAATGCAAAT, the PBM binding z-score is 0.488.

As to CCGATTGGGGCAAGGTTACCATAACGCACAGCCA, the PBM binding z-score is -0.839.

The sequence GCTGTTAGGTCAACTGATGGTCAGCTAAAGCTCG returned a PBM binding z-score of 0.716.

AGAATGAGGTTATACGTAGTTCAGGGAAGAAAGT: the PBM binding z-score worked out at 1.03.

CCTTGTTGGTCAAGGTCACACACGCTATAGGTAC: the PBM binding z-score worked out at 1.18.

As to CGTCCAAGGTCAGAGAGGTCAGTTAATGCCGAGT, the PBM binding z-score worked out at 0.545.

As to TCGAGTAGGTCAGGGGCATTCAGAATGGCGTCGA, the PBM binding z-score was -0.408.

For the sequence GCAGACAGGTGAAACGCAGGAAACTCAGGGTGGC, the PBM binding z-score was -0.857.

The sequence ACTCGGAGAACAAAGGTCAGAGCTACGCCAGTGA showed a PBM binding z-score of 0.171.

On to ATCTCTAGGTAAAGATAGATCAGTGAATGCAAAT, for which the PBM binding z-score was found to be 0.429.

Take CGTCCAAGGGCAAAGGTCAGTGAAGAGATGACGG: the PBM binding z-score is -0.495.

Consider TCTCGGAGGACACGAACGGTCAGAGCTCGACATC, for which the PBM binding z-score was -0.337.

GCGACTGGGGTATCAGCAGGTTACCATAACTTAA: the PBM binding z-score was -0.348.

The sequence ATCTCTAGGTAAAAAGTTCAGTGAAAGAGAGGAC registered a PBM binding z-score of 1.14.

As for CTCGAAAGGTCGGTTAAGGTGAGTATACGGATAA, the PBM binding z-score was found to be 0.246.

Regarding GCTGCTAGGTCAGGTTGGTCACCTAACGGGTACG, the PBM binding z-score was -1.27.

Turning to GGAACGAGGGCAAAGTTGATAGCATCTGTCGACG, the PBM binding z-score was determined as 0.506.

In the case of CCTTACGGGTGACTGACAGGTTATAGCATTTGGA, the PBM binding z-score is 0.0764.

On to AATCCAGGGTCATCGTAGGCCAGAGTACGCACAG, for which the PBM binding z-score was determined as 1.57.

With ACTAGCAGGCCAAGTCTGGGTCACTCAAACAAAG, the PBM binding z-score was -0.209.

Regarding ATCTCTAGGTAAGACTAAGTTCAGTGAAGAACGC, the PBM binding z-score stood at 0.418.

As to CAAACTAGGTCAGCGGAAGGTCAAAGTCCGCATG, the PBM binding z-score is 3.33.

With GATACAGGGTCAAGGCCGGAGTACGCGTATTGAT, the PBM binding z-score is -0.0401.

The sequence GCGTACGGGTCAAAGGTTATAGCATGAATAGAAT registered a PBM binding z-score of 0.234.

CGATCGAGGGCATGAGTTGATAGCAAATGCCGAT: the PBM binding z-score was -0.505.

Consider GTACCTAGGTGAATAGGTCGTTGATGAGTAGGCG, for which the PBM binding z-score is -0.531.

TCTATTAGTTTATTAGGGCAACCGAAACAGCGGA: the PBM binding z-score was 2.16.

As to GCTCGGCGGACAAGGTCAGAGCTTTGTCCGTAGA, the PBM binding z-score is -1.6.

As to ACTAGCAGGCCAAGGGTCTCTCAAGATTAGTCCG, the PBM binding z-score was -1.04.

Turning to GCTGCTAGGTCAGGTTGGTCAGATAACGGGTACG, the PBM binding z-score is -0.406.

Consider GCTAGCAGGCCATTTGAGTCACTCAATGACGGGC, for which the PBM binding z-score was -0.509.

With CGAACGAGGGCATGCGTTGATAGCAAATGCCGAT, the PBM binding z-score is -0.297.

With AATAGCAGGCCAAGTTTGGGTCACTCAAACAAAG, the PBM binding z-score was -0.692.

In turn, TCTAGTTCGTCAAAGGTCACACACTCGAAATGCG returned a PBM binding z-score of 2.7.

In the case of ACTTACGGGTCAACGAGGTTATAGTACGCGTATA, the PBM binding z-score came to 1.99.

AGAATGAGGGCAATGAGTTGATAGCACGGGTGGC yielded a PBM binding z-score of 0.634.

In the case of ACTAGCAGGCCAAGTTTGGGTCACTGAAACAAAG, the PBM binding z-score was -0.659.

The test system of another assay is PPARg DBDmut IVT, anti-PPARg (DBD mutation: PPARg1 K132A/R137A, NR concentration 270 nM). The description is as above. The method in brief: as §1
For the sequence ATCGAAATGTCGAGGTGAGTATAGAGAAAGGGAA, the PBM binding z-score came to 0.489.

For ACTAGCAGGCCCAGTTTGGGTCACTCAAACAAAG, the PBM binding z-score is -0.708.

The sequence CCTAGTTGGTCGGGAGGTCACACACCGGATATGA displayed a PBM binding z-score of 0.694.

ATCTCTAGGTAAAGACAGTTCAGTGAATGCAAAT: the PBM binding z-score was found to be 0.666.

As to CCGATTGGGGCAAGGTTACCATAACGCACAGCCA, the PBM binding z-score was -0.45.

In the case of GCTGTTAGGTCAACTGATGGTCAGCTAAAGCTCG, the PBM binding z-score was determined as 0.227.

AGAATGAGGTTATACGTAGTTCAGGGAAGAAAGT displayed a PBM binding z-score of 0.605.

The sequence CCTTGTTGGTCAAGGTCACACACGCTATAGGTAC yielded a PBM binding z-score of 0.66.

In turn, CGTCCAAGGTCAGAGAGGTCAGTTAATGCCGAGT gave a PBM binding z-score of 0.19.

For the sequence TCGAGTAGGTCAGGGGCATTCAGAATGGCGTCGA, the PBM binding z-score was -0.403.

Take GCAGACAGGTGAAACGCAGGAAACTCAGGGTGGC: the PBM binding z-score is -0.37.

For ACTCGGAGAACAAAGGTCAGAGCTACGCCAGTGA, the PBM binding z-score is -0.0554.

Consider ATCTCTAGGTAAAGATAGATCAGTGAATGCAAAT, for which the PBM binding z-score was 1.24.

As to CGTCCAAGGGCAAAGGTCAGTGAAGAGATGACGG, the PBM binding z-score is -0.877.

In the case of TCTCGGAGGACACGAACGGTCAGAGCTCGACATC, the PBM binding z-score was -0.995.

As for GCGACTGGGGTATCAGCAGGTTACCATAACTTAA, the PBM binding z-score is -0.554.

On to ATCTCTAGGTAAAAAGTTCAGTGAAAGAGAGGAC, for which the PBM binding z-score was 0.995.

Sequence CTCGAAAGGTCGGTTAAGGTGAGTATACGGATAA showed a PBM binding z-score of 0.287.

In the case of GCTGCTAGGTCAGGTTGGTCACCTAACGGGTACG, the PBM binding z-score is -1.36.

As to GGAACGAGGGCAAAGTTGATAGCATCTGTCGACG, the PBM binding z-score is -0.103.

Consider CCTTACGGGTGACTGACAGGTTATAGCATTTGGA, for which the PBM binding z-score was -0.581.

In turn, AATCCAGGGTCATCGTAGGCCAGAGTACGCACAG returned a PBM binding z-score of 0.689.

For the sequence ACTAGCAGGCCAAGTCTGGGTCACTCAAACAAAG, the PBM binding z-score was -0.38.

ATCTCTAGGTAAGACTAAGTTCAGTGAAGAACGC came in with a PBM binding z-score of 0.902.

CAAACTAGGTCAGCGGAAGGTCAAAGTCCGCATG came in with a PBM binding z-score of 1.19.

Regarding GATACAGGGTCAAGGCCGGAGTACGCGTATTGAT, the PBM binding z-score stood at 0.122.

Regarding GCGTACGGGTCAAAGGTTATAGCATGAATAGAAT, the PBM binding z-score came out at 2.

Take CGATCGAGGGCATGAGTTGATAGCAAATGCCGAT: the PBM binding z-score was -0.163.

In the case of GTACCTAGGTGAATAGGTCGTTGATGAGTAGGCG, the PBM binding z-score was -0.303.

Regarding TCTATTAGTTTATTAGGGCAACCGAAACAGCGGA, the PBM binding z-score is 2.42.

As to GCTCGGCGGACAAGGTCAGAGCTTTGTCCGTAGA, the PBM binding z-score is -1.83.

With ACTAGCAGGCCAAGGGTCTCTCAAGATTAGTCCG, the PBM binding z-score is -0.76.

In the case of GCTGCTAGGTCAGGTTGGTCAGATAACGGGTACG, the PBM binding z-score was -0.502.

GCTAGCAGGCCATTTGAGTCACTCAATGACGGGC: the PBM binding z-score is -2.18.

As to CGAACGAGGGCATGCGTTGATAGCAAATGCCGAT, the PBM binding z-score was -0.501.

Consider AATAGCAGGCCAAGTTTGGGTCACTCAAACAAAG, for which the PBM binding z-score is -0.417.

Sequence TCTAGTTCGTCAAAGGTCACACACTCGAAATGCG returned a PBM binding z-score of 1.85.

ACTTACGGGTCAACGAGGTTATAGTACGCGTATA yielded a PBM binding z-score of 1.76.

In the case of AGAATGAGGGCAATGAGTTGATAGCACGGGTGGC, the PBM binding z-score came out at 0.0242.

With ACTAGCAGGCCAAGTTTGGGTCACTGAAACAAAG, the PBM binding z-score is -0.796.
